The text below walks through data of PubChem BioAssay AID651699 (Sanford-Burnham Center for Chemical Genomics, 2012).

Molecules are shown by their SMILES. Hit rate of the full screen: of about 360,000 compounds, about 2,100 (0.58%) were called active. The full list was thinned out, with actives kept by preference. Unmarked numbers belong to inactive results. Cut-off read from the data, not from the text of the source: active = inhibition above about 36%; inactive = the rest.

The target of the experiment is NEDD8-conjugating enzyme Ubc12 (Homo sapiens) + NEDD8-activating enzyme E1 regulatory subunit (Homo sapiens) (UniProt P61081+Q13564). Put plainly: inhibitors of cullin neddylation, primary screen, biochemical, TR-FRET, uHTS, NAE and Ubc12 (AID 651699). The settings on record: at 25 µM, hits give high values.
Chain of NEDD8-conjugating enzyme Ubc12 (Homo sapiens) + NEDD8-activating enzyme E1 regulatory subunit (Homo sapiens) (P61081 whole entry, looked up): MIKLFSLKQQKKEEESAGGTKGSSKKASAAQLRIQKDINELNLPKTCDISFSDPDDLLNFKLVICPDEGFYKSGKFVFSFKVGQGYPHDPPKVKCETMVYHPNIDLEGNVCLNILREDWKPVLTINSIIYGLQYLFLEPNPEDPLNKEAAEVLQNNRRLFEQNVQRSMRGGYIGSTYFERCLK
Chain of NEDD8-conjugating enzyme Ubc12 (Homo sapiens) + NEDD8-activating enzyme E1 regulatory subunit (Homo sapiens) (Q13564 whole entry, looked up): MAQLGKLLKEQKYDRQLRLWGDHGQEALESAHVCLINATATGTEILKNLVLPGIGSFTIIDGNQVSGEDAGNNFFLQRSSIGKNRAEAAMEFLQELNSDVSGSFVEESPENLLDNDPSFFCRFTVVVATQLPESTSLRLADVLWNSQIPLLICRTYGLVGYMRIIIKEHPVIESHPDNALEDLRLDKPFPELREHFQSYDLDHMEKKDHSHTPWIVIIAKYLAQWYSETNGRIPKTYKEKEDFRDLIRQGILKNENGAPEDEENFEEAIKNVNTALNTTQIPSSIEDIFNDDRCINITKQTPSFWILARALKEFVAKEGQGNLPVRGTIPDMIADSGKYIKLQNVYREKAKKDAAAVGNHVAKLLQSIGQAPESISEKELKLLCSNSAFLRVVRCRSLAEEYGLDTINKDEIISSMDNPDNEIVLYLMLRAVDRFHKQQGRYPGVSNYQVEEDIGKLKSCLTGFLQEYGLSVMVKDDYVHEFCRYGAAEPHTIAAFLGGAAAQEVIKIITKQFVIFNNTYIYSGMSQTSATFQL
In the case of `CCCCC(=O)N/N=C/c1c(O)n(CCC2=CCCCC2)c(=O)[nH]c1=O`, the inhibition – broadly, the drop in the measured response relative to a control, in per cent – is 52.9% (active). On to `c1ccc2sc(N3CCNCC3)nc2c1`, for which the inhibition is 1.66%. Regarding `COc1cccc(OC)c1C(=O)NC(=S)N1C[C@H]2C[C@H](C1)c1cccc(=O)n1C2`, the inhibition was -2.07%. `COc1ccc(C(=O)C2CCCN(Cc3ccc(C)s3)C2)cc1OC` (stereo not given): the inhibition was 0.31%. As for `O=c1[nH]c(=O)n(CCc2ccc(F)cc2)c(O)c1/C=N/N1CCCCC1`, the inhibition is -6.7%. As for `CCCCCn1c(=O)c(C(=O)NCc2ccccn2)c(O)c2ccccc21`, the inhibition is 4.17%.

Consider `O=C(CCC(=O)N1C[C@H]2C[C@@H](C1)c1cccc(=O)n1C2)NCc1ccccc1C(F)(F)F`, for which the inhibition was -4.64%. Under `CCC(C)n1c(O)c(/C=N/Nc2nc3c(c(=O)n(C)c(=O)n3C)n2C)c(=O)[nH]c1=S` (stereo not given) stands 40.5% (active). With `COC(=O)C1=C(c2ccccc2)C[C@@H]2CC[C@H]1N2C(=O)N1CCCCC1` the figure was -6.19%; with `CCN1C(=O)NC(=O)C2(CCCC2)C1=O`, 1.81%; with `COP(=O)(NS(=O)(=O)c1ccccc1)OC`, -0.79%. With `CC1(C)Cc2c(C#N)c(N3CCNCC3)nc(-c3ccco3)c2CS1` the figure was 25.7%; with `CC(=CCOc1ccc2ccc(=O)oc2c1)C1=CC(=O)C(C)(C)O1`, 48.3% (active). `CCN1c2nc3c(C)cccn3c(=O)c2CC2(C(=O)N(C)C(=O)N(C)C2=O)C1C` (stereo not given): the inhibition was 41.1% (active). Under `CCCCC(=O)N/N=C/c1c(O)n(CC)c(=S)n(CC)c1=O` stands -37%; under `COC(=O)CN1C(=O)C2(C(C(=O)OC)=C(N)Oc3ccccc32)C2=C1CC(C)(C)CC2=O` (stereo not given), 0.61%.

For the molecule `O=C(c1cc(S(=O)(=O)N2CCOCC2)ccc1F)N1CCC2(CC1)OCCO2`, the inhibition was 4.52%. For the molecule `CN1C2C=C(N(C(=O)c3ccc(Cl)cc3)c3ccccc3)CC1CC2` (stereo not given), the inhibition was 0.6%. As for `CC(c1ccccc1)(c1ccccc1)c1ccncc1`, the inhibition is -5.54%. As to `COc1ccc2c(c1)[C@]13CCCCC1C(C2)N(C)CC3` (stereo not given in full), the inhibition was -8.52%.
